What was measured:
Experiment in all cases: DAPPL (digital affinity profiling via proximity ligation, sequencing); 10 mM Tris-HCl pH 7.5, 50 mM NaCl, 1 mM DTT, 4% glycerol, room temperature, 30 min; GST-TFs on glutathione beads, 16-mer random dsDNA library, 0.1% formaldehyde crosslink after washing; high values mean tight binding
FEV = target: T1, FEV (Homo sapiens, UniProt Q99581 1-238); details: protein: recombinant; tags: N-terminal GST; dsDNA, one strand shown
T1 sequence: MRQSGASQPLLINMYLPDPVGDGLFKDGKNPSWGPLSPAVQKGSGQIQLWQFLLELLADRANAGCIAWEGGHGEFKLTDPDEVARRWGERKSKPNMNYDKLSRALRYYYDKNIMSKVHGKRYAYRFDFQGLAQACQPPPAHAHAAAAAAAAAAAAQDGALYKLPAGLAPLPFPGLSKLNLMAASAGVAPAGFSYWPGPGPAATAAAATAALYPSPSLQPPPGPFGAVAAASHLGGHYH
How it was run: (§1)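 Yeast served to express human transcription factors as GST fusions, which were then captured on glutathione beads and labelled with DNA barcodes. Pooled with a tag-only sample, they were incubated with 200 nmole of a 16-mer random double-stranded DNA library for 30 min at room temperature in Tris/NaCl/DTT/glycerol buffer, washed, crosslinked with 0.1% formaldehyde, ligated by proximity, amplified by PCR and sequenced. Dividing each hexamer's read frequency for a factor by its frequency for the tag-only sample gives the binding signal.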

ETV5 = ETV5 (Homo sapiens, UniProt P41161 1-510); details: protein: recombinant; tags: N-terminal GST; dsDNA, one strand shown
ETV5, sequence (P41161 whole entry): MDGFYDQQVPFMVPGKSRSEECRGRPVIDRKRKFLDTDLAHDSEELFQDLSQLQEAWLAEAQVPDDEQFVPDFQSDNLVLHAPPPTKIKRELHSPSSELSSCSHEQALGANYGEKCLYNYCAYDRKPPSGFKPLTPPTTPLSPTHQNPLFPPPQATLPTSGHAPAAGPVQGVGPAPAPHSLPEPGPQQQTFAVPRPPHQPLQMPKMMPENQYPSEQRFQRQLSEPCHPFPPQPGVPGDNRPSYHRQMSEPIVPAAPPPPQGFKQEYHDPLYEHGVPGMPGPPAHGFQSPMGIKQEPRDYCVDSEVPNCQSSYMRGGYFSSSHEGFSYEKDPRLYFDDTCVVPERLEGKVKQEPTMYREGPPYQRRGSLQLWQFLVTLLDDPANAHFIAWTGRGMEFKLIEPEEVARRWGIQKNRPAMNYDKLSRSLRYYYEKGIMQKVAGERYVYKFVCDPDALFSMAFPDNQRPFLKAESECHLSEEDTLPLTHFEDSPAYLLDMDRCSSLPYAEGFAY
How it was run: as §1

HSF1 = HSF1 (Homo sapiens, UniProt Q00613 1-529); details: protein: recombinant; tags: N-terminal GST; chain copies: 3; dsDNA, one strand shown
HSF1, sequence (Q00613 whole entry): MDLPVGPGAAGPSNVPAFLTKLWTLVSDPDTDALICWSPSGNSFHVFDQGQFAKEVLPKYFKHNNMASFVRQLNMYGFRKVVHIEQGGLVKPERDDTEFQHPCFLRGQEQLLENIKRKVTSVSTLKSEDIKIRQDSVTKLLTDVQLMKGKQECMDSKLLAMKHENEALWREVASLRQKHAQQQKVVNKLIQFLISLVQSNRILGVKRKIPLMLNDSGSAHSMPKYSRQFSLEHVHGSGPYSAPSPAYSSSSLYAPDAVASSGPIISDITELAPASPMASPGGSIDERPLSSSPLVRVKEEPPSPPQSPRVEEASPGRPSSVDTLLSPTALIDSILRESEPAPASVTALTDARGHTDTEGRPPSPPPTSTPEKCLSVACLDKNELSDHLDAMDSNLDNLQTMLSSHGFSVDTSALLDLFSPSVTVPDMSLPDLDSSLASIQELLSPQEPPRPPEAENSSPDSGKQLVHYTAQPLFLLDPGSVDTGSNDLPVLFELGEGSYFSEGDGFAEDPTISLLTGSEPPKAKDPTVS
How it was run: as §1

SPIC = target: T2, SPIC (Homo sapiens, UniProt Q8N5J4 1-248); details: protein: recombinant; tags: N-terminal GST; dsDNA, one strand shown
T2 sequence: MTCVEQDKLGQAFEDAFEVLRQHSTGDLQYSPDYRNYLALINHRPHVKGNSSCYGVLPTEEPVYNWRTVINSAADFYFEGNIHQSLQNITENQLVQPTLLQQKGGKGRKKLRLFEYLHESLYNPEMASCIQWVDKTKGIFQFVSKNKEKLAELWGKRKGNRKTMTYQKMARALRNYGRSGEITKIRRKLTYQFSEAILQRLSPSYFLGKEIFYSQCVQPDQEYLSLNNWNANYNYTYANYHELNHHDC
How it was run: as §1

ELF4 = ELF4 (Homo sapiens, UniProt Q99607 1-663); details: protein: recombinant; tags: N-terminal GST; dsDNA, one strand shown
ELF4, sequence (Q99607 whole entry): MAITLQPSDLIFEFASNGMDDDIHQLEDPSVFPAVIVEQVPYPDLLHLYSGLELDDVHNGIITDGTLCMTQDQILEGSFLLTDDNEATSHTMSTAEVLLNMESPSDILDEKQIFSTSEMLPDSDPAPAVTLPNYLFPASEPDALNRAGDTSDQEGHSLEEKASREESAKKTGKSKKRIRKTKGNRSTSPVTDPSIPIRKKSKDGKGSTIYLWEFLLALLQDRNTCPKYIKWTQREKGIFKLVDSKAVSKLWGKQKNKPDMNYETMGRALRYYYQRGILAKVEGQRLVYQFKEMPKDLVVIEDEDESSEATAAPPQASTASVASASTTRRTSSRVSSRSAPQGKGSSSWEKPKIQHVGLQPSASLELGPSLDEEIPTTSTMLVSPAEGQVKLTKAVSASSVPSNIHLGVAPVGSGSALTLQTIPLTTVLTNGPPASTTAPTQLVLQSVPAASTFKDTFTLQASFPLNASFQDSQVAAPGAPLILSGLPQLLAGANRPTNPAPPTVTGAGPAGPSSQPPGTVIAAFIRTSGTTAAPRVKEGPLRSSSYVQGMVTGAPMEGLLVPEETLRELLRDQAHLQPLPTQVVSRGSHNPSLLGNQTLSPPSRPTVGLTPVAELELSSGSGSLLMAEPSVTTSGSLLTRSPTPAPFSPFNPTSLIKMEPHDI
How it was run: as §1

ELK4 = target: T3, ELK4 (Homo sapiens, UniProt P28324-2 1-405); details: protein: recombinant; tags: N-terminal GST; dsDNA, one strand shown
T3 sequence: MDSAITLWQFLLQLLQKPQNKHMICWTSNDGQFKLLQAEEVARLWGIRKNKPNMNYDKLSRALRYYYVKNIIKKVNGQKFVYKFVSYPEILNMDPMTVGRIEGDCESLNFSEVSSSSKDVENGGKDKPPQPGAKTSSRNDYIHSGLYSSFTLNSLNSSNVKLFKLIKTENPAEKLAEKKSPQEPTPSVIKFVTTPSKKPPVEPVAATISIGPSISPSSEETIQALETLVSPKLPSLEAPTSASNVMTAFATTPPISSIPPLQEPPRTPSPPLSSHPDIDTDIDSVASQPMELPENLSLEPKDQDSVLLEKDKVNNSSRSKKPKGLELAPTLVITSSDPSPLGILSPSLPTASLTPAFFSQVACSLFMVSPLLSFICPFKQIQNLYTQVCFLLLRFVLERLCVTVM
How it was run: as §1

ETV2 = target: T4, ETV2 (Homo sapiens, UniProt O00321 1-342); details: protein: recombinant; tags: N-terminal GST; dsDNA, one strand shown
T4 sequence: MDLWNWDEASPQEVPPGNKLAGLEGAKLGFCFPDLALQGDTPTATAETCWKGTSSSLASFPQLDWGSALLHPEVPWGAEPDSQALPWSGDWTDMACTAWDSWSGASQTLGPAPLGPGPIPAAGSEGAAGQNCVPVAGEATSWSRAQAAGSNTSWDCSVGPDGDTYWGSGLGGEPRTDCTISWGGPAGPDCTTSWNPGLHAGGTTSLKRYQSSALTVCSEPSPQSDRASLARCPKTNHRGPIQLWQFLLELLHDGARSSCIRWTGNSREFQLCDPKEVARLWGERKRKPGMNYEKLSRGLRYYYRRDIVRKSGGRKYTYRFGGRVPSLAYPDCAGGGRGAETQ
How it was run: as §1

ELF3 = target: T5, ELF3 (Homo sapiens, UniProt P78545 1-371); details: protein: recombinant; tags: N-terminal GST; dsDNA, one strand shown
T5 sequence: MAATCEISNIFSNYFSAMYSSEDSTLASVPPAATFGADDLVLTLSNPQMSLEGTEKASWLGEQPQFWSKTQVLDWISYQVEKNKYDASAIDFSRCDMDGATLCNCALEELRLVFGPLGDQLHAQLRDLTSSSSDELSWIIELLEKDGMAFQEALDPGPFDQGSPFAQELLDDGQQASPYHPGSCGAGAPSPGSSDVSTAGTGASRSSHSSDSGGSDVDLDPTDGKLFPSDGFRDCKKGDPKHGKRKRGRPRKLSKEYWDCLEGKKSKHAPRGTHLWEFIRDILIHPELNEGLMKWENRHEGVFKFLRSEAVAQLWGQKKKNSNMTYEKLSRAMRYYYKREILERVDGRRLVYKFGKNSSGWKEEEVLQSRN
How it was run: as §1

CRX = CRX (Homo sapiens, UniProt O43186 1-299); details: protein: recombinant; tags: N-terminal GST; dsDNA, one strand shown
CRX, sequence (O43186 whole entry): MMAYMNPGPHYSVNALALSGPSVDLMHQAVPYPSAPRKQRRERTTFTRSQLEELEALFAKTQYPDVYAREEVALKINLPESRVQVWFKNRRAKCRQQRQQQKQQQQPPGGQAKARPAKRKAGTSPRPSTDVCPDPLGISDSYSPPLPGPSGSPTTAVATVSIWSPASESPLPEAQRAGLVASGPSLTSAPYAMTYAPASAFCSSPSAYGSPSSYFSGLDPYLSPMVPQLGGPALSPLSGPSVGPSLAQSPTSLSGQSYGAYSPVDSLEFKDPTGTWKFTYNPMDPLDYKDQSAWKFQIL
How it was run: as §1

ETV1 = ETV1 (Homo sapiens, UniProt P50549 1-477); details: protein: recombinant; tags: N-terminal GST; dsDNA, one strand shown
ETV1, sequence (P50549 whole entry): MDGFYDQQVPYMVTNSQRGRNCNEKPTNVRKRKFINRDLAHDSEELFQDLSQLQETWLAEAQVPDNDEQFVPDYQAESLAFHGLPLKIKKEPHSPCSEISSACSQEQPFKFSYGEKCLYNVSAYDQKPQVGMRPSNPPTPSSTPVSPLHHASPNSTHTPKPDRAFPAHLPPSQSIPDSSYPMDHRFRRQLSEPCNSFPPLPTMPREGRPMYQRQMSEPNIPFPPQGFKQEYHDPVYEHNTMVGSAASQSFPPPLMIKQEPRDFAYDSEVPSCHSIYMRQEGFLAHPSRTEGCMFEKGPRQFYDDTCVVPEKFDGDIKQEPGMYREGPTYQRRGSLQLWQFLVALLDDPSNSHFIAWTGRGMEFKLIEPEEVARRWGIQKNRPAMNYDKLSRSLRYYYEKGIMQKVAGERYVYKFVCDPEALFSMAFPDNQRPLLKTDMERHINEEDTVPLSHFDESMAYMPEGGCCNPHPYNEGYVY
How it was run: as §1

ERF = target: T6, ERF (Homo sapiens, UniProt P50548 1-548); details: protein: recombinant; tags: N-terminal GST; dsDNA, one strand shown
T6 sequence: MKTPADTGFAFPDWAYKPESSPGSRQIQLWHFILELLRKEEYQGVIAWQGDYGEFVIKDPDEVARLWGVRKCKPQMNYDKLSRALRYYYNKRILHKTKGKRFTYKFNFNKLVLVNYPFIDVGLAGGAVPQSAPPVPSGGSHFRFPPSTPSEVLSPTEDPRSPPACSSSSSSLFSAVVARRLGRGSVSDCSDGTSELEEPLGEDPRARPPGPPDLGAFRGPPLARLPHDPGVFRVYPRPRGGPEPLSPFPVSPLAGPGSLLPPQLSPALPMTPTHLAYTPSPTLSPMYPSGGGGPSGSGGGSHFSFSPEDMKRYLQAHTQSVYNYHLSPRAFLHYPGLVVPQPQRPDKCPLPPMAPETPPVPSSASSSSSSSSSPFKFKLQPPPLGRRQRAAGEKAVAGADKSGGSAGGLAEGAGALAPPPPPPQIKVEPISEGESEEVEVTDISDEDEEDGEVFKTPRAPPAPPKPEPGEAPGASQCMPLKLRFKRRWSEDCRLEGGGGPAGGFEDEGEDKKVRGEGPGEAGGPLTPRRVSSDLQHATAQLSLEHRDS
How it was run: as §1

ETV3L = target: T7, ETV3L (Homo sapiens, UniProt Q6ZN32 1-361); details: protein: recombinant; tags: N-terminal GST; dsDNA, one strand shown
T7 sequence: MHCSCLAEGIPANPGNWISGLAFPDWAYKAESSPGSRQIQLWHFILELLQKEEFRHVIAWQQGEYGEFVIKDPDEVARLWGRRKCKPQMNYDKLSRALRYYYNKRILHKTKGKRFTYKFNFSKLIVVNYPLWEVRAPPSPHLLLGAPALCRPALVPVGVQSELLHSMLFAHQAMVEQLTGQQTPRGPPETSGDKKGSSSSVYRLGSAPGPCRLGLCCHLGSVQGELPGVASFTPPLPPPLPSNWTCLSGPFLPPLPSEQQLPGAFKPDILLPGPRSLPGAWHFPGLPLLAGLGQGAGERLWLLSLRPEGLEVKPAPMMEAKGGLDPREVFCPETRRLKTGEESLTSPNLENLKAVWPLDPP
How it was run: as §1

ETS2 = target: T8, ETS2 (Homo sapiens, UniProt P15036 1-469); details: protein: recombinant; tags: N-terminal GST; dsDNA, one strand shown
T8 sequence: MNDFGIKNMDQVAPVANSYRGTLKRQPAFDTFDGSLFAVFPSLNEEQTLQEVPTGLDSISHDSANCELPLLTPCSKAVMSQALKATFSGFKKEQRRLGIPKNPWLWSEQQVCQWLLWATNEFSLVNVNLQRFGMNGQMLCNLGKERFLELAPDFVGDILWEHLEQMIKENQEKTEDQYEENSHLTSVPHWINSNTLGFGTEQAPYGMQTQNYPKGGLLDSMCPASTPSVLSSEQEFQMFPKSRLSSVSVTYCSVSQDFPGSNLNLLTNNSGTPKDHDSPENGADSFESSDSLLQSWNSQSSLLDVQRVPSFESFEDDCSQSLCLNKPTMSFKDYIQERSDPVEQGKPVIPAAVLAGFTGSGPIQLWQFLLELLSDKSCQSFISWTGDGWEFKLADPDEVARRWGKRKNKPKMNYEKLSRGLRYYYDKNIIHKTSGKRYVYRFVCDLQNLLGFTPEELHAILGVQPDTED
How it was run: as §1

SPDEF = target: T9, SPDEF (Homo sapiens, UniProt O95238 1-335); details: protein: recombinant; tags: N-terminal GST; dsDNA, one strand shown
T9 sequence: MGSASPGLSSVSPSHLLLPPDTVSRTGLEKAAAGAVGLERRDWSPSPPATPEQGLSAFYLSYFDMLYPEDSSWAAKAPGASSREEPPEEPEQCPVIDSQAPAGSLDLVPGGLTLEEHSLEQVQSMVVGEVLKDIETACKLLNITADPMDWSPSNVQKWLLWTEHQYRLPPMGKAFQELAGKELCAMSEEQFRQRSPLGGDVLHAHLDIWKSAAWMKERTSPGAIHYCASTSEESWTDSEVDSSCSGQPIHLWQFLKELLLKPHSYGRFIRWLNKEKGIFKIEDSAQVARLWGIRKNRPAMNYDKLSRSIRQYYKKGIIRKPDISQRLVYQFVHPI
How it was run: as §1

ETV7 = target: T10, ETV7 (Homo sapiens, UniProt Q9Y603 1-341); details: protein: recombinant; tags: N-terminal GST; dsDNA, one strand shown
T10 sequence: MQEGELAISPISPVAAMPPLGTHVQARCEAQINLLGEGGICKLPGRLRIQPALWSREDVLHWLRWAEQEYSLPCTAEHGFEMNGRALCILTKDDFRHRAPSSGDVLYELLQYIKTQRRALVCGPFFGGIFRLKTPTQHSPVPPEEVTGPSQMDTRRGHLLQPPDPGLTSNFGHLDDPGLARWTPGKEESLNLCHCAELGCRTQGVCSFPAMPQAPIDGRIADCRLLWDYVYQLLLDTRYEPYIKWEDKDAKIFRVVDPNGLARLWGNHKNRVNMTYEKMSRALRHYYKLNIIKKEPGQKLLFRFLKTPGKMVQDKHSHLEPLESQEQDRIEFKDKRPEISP
How it was run: as §1

ELF5 = target: T11, ELF5 (Homo sapiens, UniProt Q9UKW6-2 1-255); details: protein: recombinant; tags: N-terminal GST; dsDNA, one strand shown
T11 sequence: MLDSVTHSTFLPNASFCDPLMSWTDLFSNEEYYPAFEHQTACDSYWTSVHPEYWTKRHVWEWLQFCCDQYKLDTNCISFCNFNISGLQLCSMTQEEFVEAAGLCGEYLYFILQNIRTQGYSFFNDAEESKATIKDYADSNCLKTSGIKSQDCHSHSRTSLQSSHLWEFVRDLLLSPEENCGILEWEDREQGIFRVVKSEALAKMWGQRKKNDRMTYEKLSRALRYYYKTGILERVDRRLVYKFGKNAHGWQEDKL
How it was run: as §1

ETV3 = target: T12, ETV3 (Homo sapiens, UniProt P41162-2 1-143); details: protein: recombinant; tags: N-terminal GST; dsDNA, one strand shown
T12 sequence: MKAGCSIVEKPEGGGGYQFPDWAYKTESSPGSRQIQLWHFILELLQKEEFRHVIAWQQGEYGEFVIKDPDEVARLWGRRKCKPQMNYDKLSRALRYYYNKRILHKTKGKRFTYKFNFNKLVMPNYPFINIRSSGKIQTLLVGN
How it was run: as §1

ETV6 = ETV6 (Homo sapiens, UniProt P41212 1-452); details: protein: recombinant; tags: N-terminal GST; dsDNA, one strand shown
ETV6, sequence (P41212 whole entry): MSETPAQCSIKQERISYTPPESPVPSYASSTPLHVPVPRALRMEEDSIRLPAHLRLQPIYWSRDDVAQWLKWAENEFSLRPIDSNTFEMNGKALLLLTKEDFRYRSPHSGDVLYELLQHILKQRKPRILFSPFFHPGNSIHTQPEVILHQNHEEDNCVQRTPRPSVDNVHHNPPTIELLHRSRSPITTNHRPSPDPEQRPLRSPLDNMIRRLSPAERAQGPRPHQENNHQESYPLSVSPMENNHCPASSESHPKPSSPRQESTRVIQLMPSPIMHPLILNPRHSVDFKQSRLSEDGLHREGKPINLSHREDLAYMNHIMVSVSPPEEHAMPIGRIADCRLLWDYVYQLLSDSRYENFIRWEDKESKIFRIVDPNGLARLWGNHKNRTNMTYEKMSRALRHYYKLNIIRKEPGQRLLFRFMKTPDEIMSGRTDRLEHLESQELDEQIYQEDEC
How it was run: as §1

Sequence: AAGTAG
- binding signal (FEV): 1.21 fold enrichment (6-mer frequency, TF over GST control)
- binding signal (ETV5): 1.25 fold enrichment (6-mer frequency, TF over GST control)
- binding signal (HSF1): 1.11 fold enrichment (6-mer frequency, TF over GST control)
- binding signal (SPIC): 1.3 fold enrichment (6-mer frequency, TF over GST control)
- binding signal (ELF4): 1.18 fold enrichment (6-mer frequency, TF over GST control)
- binding signal (ELK4): 1.06 fold enrichment (6-mer frequency, TF over GST control)
- binding signal (ETV2): 1.18 fold enrichment (6-mer frequency, TF over GST control)
- binding signal (ELF3): 1.31 fold enrichment (6-mer frequency, TF over GST control)
- binding signal (CRX): 1.2 fold enrichment (6-mer frequency, TF over GST control)
- binding signal (ETV1): 1.28 fold enrichment (6-mer frequency, TF over GST control)
- binding signal (ERF): 1.22 fold enrichment (6-mer frequency, TF over GST control)
- binding signal (ETV3L): 1.16 fold enrichment (6-mer frequency, TF over GST control)
- binding signal (ETS2): 1.31 fold enrichment (6-mer frequency, TF over GST control)
- binding signal (SPDEF): 1.07 fold enrichment (6-mer frequency, TF over GST control)
- binding signal (ETV7): 1.23 fold enrichment (6-mer frequency, TF over GST control)
- binding signal (ELF5): 1.28 fold enrichment (6-mer frequency, TF over GST control)
- binding signal (ETV3): 1.26 fold enrichment (6-mer frequency, TF over GST control)
- binding signal (ETV6): 1.28 fold enrichment (6-mer frequency, TF over GST control)

From publication PMC7862700, “An all-to-all approach to the identification of sequence-specific readers for epigenetic DNA modifications on cytosine”
